# Results filed as inconclusive are left out. Entries that show only a call come without a potency. Active and inactive are the calls of the source. Calls come from the whole dose curve; as a rule, active = well fitted inhibition curve with a large enough effect; inconclusive = small, poorly fitted or top-dose-only effect; inactive = no such curve, though single readings can be large or run the other way.
# Test system: Zika virus NS2B-NS3 protease (unlinked complex)
# Test: Primary screen GU Rhodamine qHTS for Zika virus inhibitors: Unlinked NS2B-NS3 protease assay (AID 1347159); note: nearly all actives have a fitted effect of over 60% in size
# Conditions: Recombinant ZIKV NS2B-NS3 protease, Rhodamine110 substrate fluorescence; series mostly up to 107 µM
# Summary of the method: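 A qHTS format was used, with compound concentrations ranging up to 114 microM. Each compound was preincubated with 25 nM NS2B-NS3 protease, and the substrate was then added at 1.5 microM. Curves were fitted with a 4-parameter Hill model.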
row,Structure (SMILES),Potency
1,Cc1ccc(F)cc1S(=O)(=O)N[C@@H]1CCN(Cc2ccc(OC(C)C)cc2)C1,inactive
2,CCCn1cc2c(nc(NC(=O)Nc3ccc(OC)cc3)n3nc(-c4ccco4)nc23)n1,inactive
3,C=C1CC(=O)C2OC2(C)CC2OC(=O)C(=C)C2C(O)C1OC(=O)/C(C)=C\C (centres undefined),inactive
4,O=C(CCl)Nc1cccc(NC2=NS(=O)(=O)c3ccccc32)c1,inactive
5,CC1(C)CCC2(C(=O)OC3OC(COC4OC(CO)C(O)C(O)C4O)C(O)C(O)C3O)CCC3(C)C(=CCC4C5(C)CCC(OC6OCC(O)C(O)C6O)C(C)(C)C5CCC43C)C2C1O (centres undefined),inactive
6,C=C(C)C(=O)O[C@H]1[C@H]2C(=C)C(=O)O[C@@H]2/C=C(\CO)CC/C=C(/C=O)[C@@H]1O,inactive
7,CNc1nc(Nc2ccc(C(=O)N3CCOCC3)cc2OC)nc2[nH]cc(Cl)c12,inactive
8,C=CC(=O)Nc1cccc(Nc2nc(Nc3ccc(NC4CN(CCF)C4)cc3OC)ncc2C(F)(F)F)c1,inactive
9,C=C1C(=O)OC2C=C(C)CC/C=C(\CO)CC(O)C12 (centres undefined),inactive
10,O=C(NCC(=O)N1CCCC1)Nc1ccc2cnccc2c1,inactive
11,Cc1nc(-c2cn3c(n2)-c2ccc(-c4cnn(C(C)(C)C(N)=O)c4)cc2OCC3)n(C(C)C)n1,inactive
12,Cc1cc(F)ccc1-c1nc(NCCN=C(N)NC#N)nc2c1ccc(=O)n2-c1c(F)cccc1F,inactive
13,COc1ccc(CCc2nc3c(C)c(-c4c(C)noc4C)c(C)cc3n2CCN2CCOCC2)cc1,inactive
14,CCN(CC)CCCCCCNc1cc(OC)cc2c(C)ccnc12,inactive

# From PubChem BioAssay (NCATS)
